Most compounds without a hit are left out; they make up all but 3.2% or so of the library.
Rv3671c protease: inhibits the M. tuberculosis serine protease Rv3671c; inhibition, % at 5.96 µM; 320,000 compounds, 0.048% hits; P9WHR9; in the data active = inhibition above about 38%;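 note: extracellular domain of Rv3671c used as enzyme; 0% = enzyme with DMSO and 100% = no enzyme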
Target sequence (P9WHR9 whole entry, looked up, the tested form may be a part): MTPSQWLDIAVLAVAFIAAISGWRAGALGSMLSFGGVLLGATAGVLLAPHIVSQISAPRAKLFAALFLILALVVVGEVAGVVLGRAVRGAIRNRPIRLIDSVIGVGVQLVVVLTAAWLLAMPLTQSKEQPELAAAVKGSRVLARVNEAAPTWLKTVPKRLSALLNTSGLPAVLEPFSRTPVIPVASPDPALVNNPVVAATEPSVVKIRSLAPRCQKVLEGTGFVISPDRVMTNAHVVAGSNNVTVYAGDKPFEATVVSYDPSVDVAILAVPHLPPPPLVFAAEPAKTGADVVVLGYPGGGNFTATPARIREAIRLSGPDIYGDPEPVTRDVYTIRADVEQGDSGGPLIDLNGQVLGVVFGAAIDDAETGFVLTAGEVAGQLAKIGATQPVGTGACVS
Mtb bLac sens: beta-lactam sensitization of Mtb H37Rv; inhibition, % at 25 µM; AID 434955; 330,000 compounds, 0.27% hits; M. tuberculosis H37Rv growth with meropenem, percent inhibition; call rule not given here;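 note: growth measured after seven days incubation then overnight dye step; 0% = bacteria only wells and 100% = bacteria with antibiotic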
Mtb FBA inh: inhibitors of M. tuberculosis fructose-bisphosphate aldolase; P9WQA3; purified M. tuberculosis FBA, fluorescence read-out; inhibition, % at 1 µM; 360,000 compounds, 2.3% hits; AID 588726; in the data active = inhibition above about 27%;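 note: 0% = vehicle and 100% = reference inhibitor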
Mtb UGM inh: inhibitors of M. tuberculosis UDP-galactopyranose mutase; 320,000 compounds, 0.06% hits; P9WIQ1; inhibition, % at 10 µM; purified UGM, fluorescence polarization probe displacement; in the data active = inhibition above about 10%, passing the limit was not always enough; inconclusive = no clear call, values can overlap the other calls
PriA SSB inh: inhibitors of Klebsiella pneumoniae PriA binding to SSB C-terminal tail; AlphaScreen SSBct-PriA binding, biotinylated peptide; inhibition, % at 33 µM; 430,000 compounds, 0.6% hits; AID 1272365; in the data active = inhibition mostly above about 37%, no sharp cut-off; inactive = mostly below about 20%;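 note: plate controls were negative control peptide for no effect and reference peptide for full effect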
GDH-TPI inh: counter-screen for M. tuberculosis FBA inhibitors: GDH-TPI coupled enzymes; GDH-TPI coupled enzyme counterscreen, NADH absorbance; inhibition, % at 4.8 µM; 360,000 compounds, 1.2% hits; AID 588335; in the data active = inhibition above about 30%;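 note: 0% = DMSO wells and 100% = wells lacking the enzyme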
An asterisk follows results filed as active; i = inactive; ? = inconclusive; . = no result given; + = active, no number.

SMILES	Rv3671c protease	Mtb bLac sens	Mtb FBA inh	Mtb UGM inh	PriA SSB inh	GDH-TPI inh
COCCCn1c(N)c(C(=O)Nc2ccccc2)c2nc3ccccc3nc21	5	7	4	2	-42	-1
CC1CCN(CCCNC(=O)c2cc3c(s2)-c2ccccc2OC3)CC1	-3	2	+	-3	-13	8
Cc1cccc(C)c1NC(=O)Cn1nc(-c2ccccc2)c2sc(N3CCCC3)nc2c1=O	.	.	.	.	-3	.
O=C(CSc1ncc(-c2ccccc2)n1-c1ccccc1)NCc1ccco1	-3	14	0	-2	52*	-8
COc1ccc(C(O)c2ncc(-c3ccc(Cl)cc3)[nH]2)cc1 (centres undefined)	.	.	0	.	.	8
O=C(CSc1nc2nc(-c3cccs3)cc(C(F)(F)F)c2c(=O)[nH]1)C(F)(F)F	-15	-12	+	1	7	14
CN(C)/C=C1/N=C(c2ccccc2)OC1=O	2	0	0	1	14	52*
Cc1cc(C(=O)NN=Cc2ccccn2)c2ccccc2n1	.	.	.	.	-26	.
COc1ccc(-c2nc(-c3ccc4c(c3)OCO4)[nH]c2-c2ccc(OC)cc2)cc1	16	6	136*	4	34	16
Cc1ccc(N2C(=O)C3CCCN3C2=S)cc1Cl (centres undefined)	-6	1	152*	2	10	-3
COc1ccc(N2C(=O)c3ccccc3NC23CCC(C)CC3)cc1 (centres undefined)	8	-12	10	0	-11	1
COC(=O)c1cc(-c2ccccc2)nc2nc(SC)[nH]c(=O)c12	-4	-4	17	6	-2	19
COc1ccc(OC)c(NC(=S)Nc2ncccc2C)c1	.	.	.	.	105*	.
O=C(N/N=C\C=C\c1ccco1)c1cncc(Br)c1	6	99	-2	0	.	34*
COc1cc(/C=C/c2[nH]c(=O)[nH]c(=O)c2[N+](=O)[O-])cc(OC)c1O	.	3	-4	-1	-6	31*
CCn1cccc(-c2nnc(SCC(=O)Nc3ccc4c(c3)OCO4)n2C)c1=O	.	.	.	.	-3	.
O=S(=O)(Nc1nc2c(s1)CCCC2)c1ccc(F)cc1	-4	-1	1	2	4	-7
CC[C@H](C)[C@H](NC(=O)CNC(=O)COc1cc2c(c3oc(=O)cc(C)c13)CCC(C)(C)O2)C(=O)O	-3	3	+	-2	-14	-2
COc1ccc(C(=O)NCc2nnc(SCc3ccc(C(F)(F)F)cc3)n2Cc2ccccc2)cc1	.	.	.	.	-4	.
COc1cc(CNCCc2c[nH]c3ccccc23)ccc1OCc1ccccc1F	12	98	1	-2	38*	6
CSc1nc(C)c(Cc2c(F)cccc2Cl)c(=O)[nH]1	-1	3	1	3	-5	10
CC(=NNC(=O)C1CCCN(S(=O)(=O)c2ccccc2)C1)c1ccncc1 (centres undefined)	.	.	.	.	1	.
Cc1csc(C(=O)NCC[C@H](O)c2cccs2)c1	.	.	.	.	-13	.
Cc1nn(C)c(C)c1CN1Cc2ccccc2OCC1=O	.	.	.	.	-4	.
COc1ccc(S(=O)(=O)Nc2nc3ccccc3nc2NCC2CCCO2)cc1 (centres undefined)	1	3	27*	5	-9	25
SMILES	Rv3671c protease	Mtb bLac sens	Mtb FBA inh	Mtb UGM inh	PriA SSB inh	GDH-TPI inh
O=c1nc2scc(-c3ccccc3)n2c2ccccc12	-5	4	5	1	-23	36*
CCOC(=O)c1[nH]c2ccc(OCC)cc2c1NC(=O)CN1CCN(c2ccccc2)CC1	-1	-5	13	-1	-2	-6
COc1ccc(-c2ccc(=O)n(CCCC(=O)NC(C)c3ccccc3)n2)cc1 (centres undefined)	.	.	.	.	2	.
O=C1CN(C(=O)COc2ccc3ccccc3c2)C(c2ccc(F)cc2)c2cc(Cl)ccc2N1 (centres undefined)	.	.	.	.	22	.
CC(/C=N\NC(=O)C(C)Cn1cnc2ccccc21)=C\c1ccccc1 (centres undefined)	.	.	.	.	9	.
CN1/C(=C\C(=O)COC(=O)Cn2nnc(-c3ccccc3)n2)C(C)(C)c2ccccc21	-46	-2	1	3	-25	34*
CN(C)c1ccc(C=NCCC2(O)CCOC(C)(C)C2)cc1 (centres undefined)	-12	-7	2	-1	-9	40*
Cc1ccc(S(=O)(=O)Nc2ccccc2C(=O)Nc2nc3c(C)ccc(Cl)c3s2)cc1	.	.	.	.	-15	.
CCCN1CCCc2cc(CCNS(=O)(=O)c3ccc(OC)cc3)ccc21	.	.	.	.	62*	.
O=[N+]([O-])c1ccc(N2CCOCC2)c2ncccc12	.	.	.	.	57	.
COc1ccc2nc(N(CCN(C)C)C(=O)c3ccc4c(c3)OCCO4)sc2c1	0	-11	2	-1	-14	8
COc1ccc(NC(=O)c2ccc(S(=O)(=O)N(C)C3CCCC3)cc2)c2ccccc12	.	.	.	.	-2	.
O=C(CNC(=O)c1ccco1)Nc1nc(-c2ccccn2)cs1	.	.	.	.	96*	.
N#Cc1nc(COc2ccc(F)cc2)oc1N1CCCCCC1	.	.	.	.	111*	.
N#Cc1c(N)n(-c2ccc(N)cc2)c2nc3ccccc3nc12	-2	2	-3	0	-4	0
CC(=O)Nc1cnc(-c2ccccc2O)cn1	.	.	-3	.	.	20
O=C(NCC1CCN(S(=O)(=O)c2cccnc2)CC1)c1ccsc1	.	.	.	.	-4	.
CC12CCC(C(=O)Nc3ccc(Cl)cn3)(OC1=O)C2(C)C (centres undefined)	.	.	.	.	-5	.
CCC(=O)Nc1ccc(C(=O)N/N=C/c2ccc([N+](=O)[O-])cc2)cc1	-3	11	-2	.	.	51*
O=C(N/N=C/c1ccc(N2CCOCC2)cc1)c1ccccn1	-8	99	3	0	i	67*
NC(=O)[C@@H]1CCCNc2c(I)cc([N+](=O)[O-])cc2C(=O)N[C@@H](Cc2ccccc2)C(=O)N[C@@H](Cc2cnc[nH]2)C(=O)N1	-10	-1	2	0	41*	21
Cc1ccc(S(=O)(=O)c2c(N)n(CCCN(C)C)c3nc4ccccc4nc23)cc1	0	-1	128*	4	-4	42*
Cn1c2ccccc2c(=O)c2cc(NCCCN3CCOCC3)ccc21	-22	-1	+	1	-3	23
CC(C(=O)NCC1CCCO1)N(C(=O)c1snc(C(N)=O)c1N)c1cccc(F)c1 (centres undefined)	-1	-2	19	1	-8	9
CC(Cc1ccccc1)=NNC(=O)CNC(=O)c1ccc(Cl)cc1	.	.	.	.	-7	.
SMILES	Rv3671c protease	Mtb bLac sens	Mtb FBA inh	Mtb UGM inh	PriA SSB inh	GDH-TPI inh
COc1ccccc1N1CCc2c(C)nc3c(OC)cccc3c21	-5	9	7	2	-10	46*
O=C(NCC(c1ccco1)S(=O)(=O)c1ccc(F)cc1)c1cccs1 (centres undefined)	.	.	.	.	5	.
c1ccc(-c2c3ccccc3nc3[nH]c4ccccc4c23)cc1	-18	23	31*	0	-13	13
CNC(=S)N1N=C(c2ccc(C)cc2)CC1c1cn(-c2ccccc2)nc1-c1ccc(C)cc1 (centres undefined)	.	.	.	.	-14	.
COc1cc2c(C#N)c(N3CCOCC3)nc(N)c2c(N)n1	-1	-10	32*	-2	-1	8
COCCn1c(-c2nc(C(=O)Nc3ccccn3)cs2)cc2ccccc21	.	.	.	.	-33	.
